Algae TAG accum: inducers of TAG accumulation in Chlamydomonas, primary screen, qHTS, Chlamydomonas reinhardtii | actives 0.84% (n = 44,000) | calls only at 10 µM (by protocol) | AID 1159537, 2015 | Nile Red fluorescence, 72 h; call rule not given here;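 note: hits raise Nile Red signal meaning more stored TAG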
Numbers without * were called inactive; i = inactive; + = active, no number. The full list was thinned out, with hits kept by preference.

SMILES	Algae TAG accum
O=C(Nc1ccccc1C(=O)NCc1ccccc1)c1ccc(F)cc1	+
CCOc1ccc(C(=O)N2CCN(CC)CC2)cc1	i
O=C(Nc1ccc(S(=O)(=O)Nc2ccc(I)cc2)cc1)c1ccco1	i
Cc1ccccc1C(=O)N1CCC(C(=O)N2CCc3ccccc3C2)CC1	i
Cc1cc(Cl)c(OCCCN2CCN(C)CC2)c(Br)c1	i
O=C(Nc1cccc([N+](=O)[O-])c1)c1cccc2c1C(=O)c1ccccc1-2	i
COc1ccc(CN2CCCCCC2)cc1OC	i
Cc1ccc(C(=O)NCCCc2ccccc2)cc1C	i
OC(COc1ccccc1Br)CN1CCCCC1 (stereo not drawn)	+
OC(COCCC12CC3CC(CC(C3)C1)C2)CN1CCOCC1 (stereo not drawn)	i
CCOc1ccccc1NS(=O)(=O)c1ccc([N+](=O)[O-])cc1	i
CC(C)Oc1ccc(NC(=O)c2ccco2)cc1	i
CSc1cccc(NS(=O)(=O)c2ccc(NC(C)=O)cc2)c1	i
Cc1sc(NC(=O)c2cccs2)c(C(=O)O)c1C	+
CC(=O)c1cccc(NC(=O)c2ccc(Cl)c(Cl)c2)c1	i
C1=CC2CC1CC2CN1CCN(Cc2ccccc2)CC1 (stereo not drawn)	+
O=[N+]([O-])c1ccc(S(=O)(=O)N2CCN(Cc3cc(Br)ccc3O)CC2)cc1	i
C/C=C(\C)CN1CCN(C/C=C/c2ccccc2)CC1	+
CCOc1ccccc1C(=O)NCCNC(=O)c1ccccc1OCC	i
Cc1ccc(C(C)(C)C)c(OCCCCN2CCN(C)CC2)c1	i
c1ccc(N2CCN(CC3CCCCC3)CC2)cc1	+
COc1ccc(CNC2CCCCC2C)cc1 (stereo not drawn)	i
NC(=O)CN(Cc1ccc(Br)cc1)S(=O)(=O)c1ccc(Cl)cc1	i
Cc1ccc(S(=O)(=O)N2CCC(N3CCCCC3)CC2)cc1	i
O=C(Nc1ccc(Cl)cc1F)c1cccc(F)c1	i
SMILES	Algae TAG accum
Cc1ccc(OCCCCN2CCCC2)c([N+](=O)[O-])c1	i
O=C(Nc1ccc(Cl)cc1F)c1c(F)c(F)c(F)c(F)c1F	+
Cc1cccc(OCCN2CCOCC2)c1C	i
CC(=O)c1cccc(NC(=O)c2ccc(I)cc2)c1	i
C=C(C)CN(CC)C(=O)C1CCN(Cc2cccnc2)CC1	i
Cc1ccc(C(C)CCN2CCN(C)CC2)o1 (stereo not drawn)	i
Cc1cc(OCCCN2CCOCC2)cc(C)c1Cl	i
CCCNC1=C(N(C(C)=O)c2cccc(F)c2)C(=O)c2ccccc2C1=O	i
CC(=O)n1cc(C(C[N+](=O)[O-])SCc2ccccc2)c2ccccc21 (stereo not drawn)	i
O=C(Nc1ccccc1C(=O)c1ccccc1)c1ccccc1Br	i
COc1cc(OC)cc(C(=O)N2CCN(c3ccccn3)CC2)c1	i
O=C(Nc1cccc(NC(=O)c2ccccc2Cl)c1)c1ccc([N+](=O)[O-])cc1	i
CCOC(=O)N1CCN(Cc2ccccc2Br)CC1	i
O=C(Nc1scc(-c2cccs2)c1C(=O)O)c1cccs1	i
Cc1cccc(C(=O)Nc2sc(C)c(C)c2C(=O)O)c1	i
C1=CC2CC1CC2CN1CCOCC1 (stereo not drawn)	i
COc1ccc(OC)c(NC(=O)CSc2nnc(-c3ccc(Cl)cc3Cl)n2N)c1	i
CN1CCN(CCOCCOc2c(Cl)cc(Cl)cc2Cl)CC1	i
COc1ccc(C(=O)Nc2cc(Cl)ccc2Cl)cc1N	i
CSCCC(C(=O)O)N1C(=O)c2c(Cl)c(Cl)c(Cl)c(Cl)c2C1=O (stereo not drawn)	i
O=C(Nc1ccc(Cl)cc1)C(=O)NC1CC1	i
C(=C\c1ccccc1)/CN1CCN(C2CCc3ccccc3C2)CC1 (stereo not drawn)	+
OC(COc1ccc(Cl)cc1Cl)CN1CCN(Cc2ccccc2)CC1 (stereo not drawn)	+
O=C(Nc1ccccc1-c1nc2ccccc2[nH]1)c1ccc(Cl)cc1Cl	i
COc1ccc(C(=O)Nc2nc3ccc(C)cc3s2)cc1OC	i
SMILES	Algae TAG accum
CN(C)CCNCC12CC3CC(CC(C3)C1)C2	i
CC1(C)CC(=O)C2=C(C1)OC(N)=C(C#N)C2c1cccc([N+](=O)[O-])c1 (stereo not drawn)	i
COc1ccc(CN2CCCCC2C)c(C)c1C (stereo not drawn)	i
CC1CCCN(CCCOc2ccc([N+](=O)[O-])cc2)C1 (stereo not drawn)	i
CC(C)(C)c1csc(NC(=O)c2ccc(N3CCOCC3)c([N+](=O)[O-])c2)n1	+
O=C(NCC1CCCO1)c1cc(-c2ccc3c(c2)OCO3)nc2ccccc12 (stereo not drawn)	+
Fc1ccc(C2=CSC3=NCCN23)cc1	i
CSc1ccc(Cl)c(C(=O)Nc2ccc3c(c2)N(C(C)=O)c2ccccc2CC3)c1	i
Clc1ccccc1OCc1nc(-c2ccc(Br)cc2)no1	i
COc1ccc(OC)c(CN2CCN(Cc3cc(OC)c(OC)c(OC)c3)CC2)c1	i
CC(C)(C)c1ccc(C(=O)N2CCCCCC2)cc1	i
C1=CC2CC1CC2CN1CCN(c2ccccc2)CC1 (stereo not drawn)	+
O=C(CCCN1C(=O)c2ccccc2C1=O)Nc1ccc([N+](=O)[O-])cc1Br	i
Cc1ccc(NC(=O)c2cc(I)ccc2Cl)c(C)c1	i
CN1CCN(CCCOc2cc(Cl)ccc2Cl)CC1	+
NC(=O)C1CCN(C(=O)CN(Cc2ccccc2F)S(=O)(=O)c2ccc(Cl)cc2)CC1	i
O=[N+]([O-])c1ccc(S(=O)(=O)Nc2ccccc2Br)cc1	i
CCCC(=O)Nc1ccc(NC(=O)c2ccc(Br)cc2)cc1	i
COc1cc2c(cc1OC)CN(Cc1ccc(N(C)C)cc1)CC2	i
Fc1ccccc1N1CCN(C2CC3CCC2C3)CC1 (stereo not drawn)	i
Cc1[nH]nc(N)c1Cl	i
Cc1ccc2nc(SCc3ccccc3)c(C=O)c(=O)n2c1	+
O=C(NCc1ccccn1)c1cc(-c2ccc3c(c2)OCO3)nc2ccccc12	i
COc1ccc(-c2noc(COc3ccc(Br)cc3C)n2)cc1OC	i
O=[N+]([O-])c1ccc(CN2CCN(C3CC4CCC3C4)CC2)cc1 (stereo not drawn)	+
SMILES	Algae TAG accum
Cc1cccc(C)c1N(CC(=O)N1CCN(c2ccc(F)cc2)CC1)S(C)(=O)=O	i
CCN(CC)c1ccc(NC(=O)c2ccoc2C)cc1	i
CCCC(=O)Nc1ccccc1C(N)=O	i
O=C(Nc1ccc2oc(-c3cccc(Cl)c3)nc2c1)c1ccco1	i
C1CCCN(C2CCN(C3CC4CCC3C4)CC2)CC1 (stereo not drawn)	i
O=C(NCCc1ccc(Cl)cc1)C(=O)Nc1nccs1	+
Cc1ccccc1N(CC(=O)N1CCN(C)CC1)S(C)(=O)=O	i
CCC(=O)c1c(C)[nH]n(-c2ccccc2)c1=O	i
O=C(C1CCN(CCCc2ccccc2)CC1)N1CCCCC1	i
CC(=O)Nc1ccccc1-c1nc2ccccc2s1	i
Cc1cccc(-c2noc(COc3ccc(Br)cc3)n2)c1	+
